Values joined by “and” are separate entries in the source; they are usually repeats but may differ in a detail not shown here. Equal entries are not always repeated.

For assay [1], the target named is T1, Muscle, skeletal receptor tyrosine-protein kinase (Homo sapiens) (UniProt O15146).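 Note: reported value is the mean percent inhibition of MuSK kinase.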
T1 sequence (whole entry): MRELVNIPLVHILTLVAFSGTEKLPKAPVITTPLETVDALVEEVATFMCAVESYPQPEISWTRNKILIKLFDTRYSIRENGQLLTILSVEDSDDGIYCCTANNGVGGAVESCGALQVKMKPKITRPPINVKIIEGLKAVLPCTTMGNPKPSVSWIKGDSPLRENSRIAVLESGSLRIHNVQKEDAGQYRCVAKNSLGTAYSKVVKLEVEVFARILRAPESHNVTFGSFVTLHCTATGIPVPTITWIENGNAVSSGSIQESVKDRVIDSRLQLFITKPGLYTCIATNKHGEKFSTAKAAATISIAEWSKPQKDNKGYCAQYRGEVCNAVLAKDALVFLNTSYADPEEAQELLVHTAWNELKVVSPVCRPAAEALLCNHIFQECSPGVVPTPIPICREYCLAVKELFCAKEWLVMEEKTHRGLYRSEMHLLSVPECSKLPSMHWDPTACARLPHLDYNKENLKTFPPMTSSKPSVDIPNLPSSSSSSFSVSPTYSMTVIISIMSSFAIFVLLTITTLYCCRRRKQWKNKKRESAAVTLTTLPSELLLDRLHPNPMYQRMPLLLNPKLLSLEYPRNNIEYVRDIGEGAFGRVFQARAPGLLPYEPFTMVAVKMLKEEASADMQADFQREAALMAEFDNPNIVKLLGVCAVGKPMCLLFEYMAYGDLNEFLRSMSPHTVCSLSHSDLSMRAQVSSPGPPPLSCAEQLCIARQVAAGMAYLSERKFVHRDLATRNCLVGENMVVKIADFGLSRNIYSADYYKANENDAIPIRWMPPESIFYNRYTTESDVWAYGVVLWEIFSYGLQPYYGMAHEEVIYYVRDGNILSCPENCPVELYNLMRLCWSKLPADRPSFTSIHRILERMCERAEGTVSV
Conditions: at 1 µM.

Assay [2] has as its target Platelet-derived growth factor receptor alpha (Homo sapiens) (UniProt P16234). The settings on record: at 0.1 µM.
For assay [3] the target is unchanged. Conditions: at 1 µM.
In assay [4] the test system is Platelet-derived growth factor receptor alpha (Homo sapiens), P16234 [D842V]. Conditions: at 0.1 µM.
Assay [5] shares this test system. Conditions: at 1 µM.
For assay [6], the system named is Platelet-derived growth factor receptor alpha (Homo sapiens), P16234 [T674I]. The settings on record: at 0.1 µM.
The test system is the same in assay [7]. The settings on record: at 1 µM.
The subject of assay [8] is Platelet-derived growth factor receptor alpha (Homo sapiens), P16234 [V561D]. The settings on record: at 0.1 µM.
For assay [9] the test system is unchanged. The settings on record: at 1 µM.
Assay [10] concerns the target Platelet-derived growth factor receptor beta (Homo sapiens) (UniProt P09619). Conditions: at 0.1 µM.
The target is the same in assay [11]. The settings on record: at 1 µM.
Assay [12] deals with Tyrosine-protein kinase FRK (Homo sapiens) (UniProt P42685). Conditions: at 0.1 µM.
For assay [13] the target is unchanged. The settings on record: at 1 µM.
Assay [14] addresses Protein-tyrosine kinase 2-beta (Homo sapiens) (UniProt Q14289). The settings on record: at 0.1 µM.
Assay [15] shares this target. Conditions: at 1 µM.
The target of assay [16] is Proto-oncogene tyrosine-protein kinase receptor Ret (Homo sapiens) (UniProt P07949). The settings on record: at 0.1 µM.
Assay [17] has the same target. The settings on record: at 1 µM.
Assay [18] relates to Proto-oncogene tyrosine-protein kinase receptor Ret (Homo sapiens), P07949 [V804L]. The settings on record: at 0.1 µM.
The test system is the same in assay [19]. Conditions: at 1 µM.
The subject of assay [20] is Proto-oncogene tyrosine-protein kinase receptor Ret (Homo sapiens), P07949 [Y791F]. The settings on record: at 0.1 µM.

Sequence of Platelet-derived growth factor receptor alpha (Homo sapiens), P16234 [T674I] (P16234 whole entry T674I): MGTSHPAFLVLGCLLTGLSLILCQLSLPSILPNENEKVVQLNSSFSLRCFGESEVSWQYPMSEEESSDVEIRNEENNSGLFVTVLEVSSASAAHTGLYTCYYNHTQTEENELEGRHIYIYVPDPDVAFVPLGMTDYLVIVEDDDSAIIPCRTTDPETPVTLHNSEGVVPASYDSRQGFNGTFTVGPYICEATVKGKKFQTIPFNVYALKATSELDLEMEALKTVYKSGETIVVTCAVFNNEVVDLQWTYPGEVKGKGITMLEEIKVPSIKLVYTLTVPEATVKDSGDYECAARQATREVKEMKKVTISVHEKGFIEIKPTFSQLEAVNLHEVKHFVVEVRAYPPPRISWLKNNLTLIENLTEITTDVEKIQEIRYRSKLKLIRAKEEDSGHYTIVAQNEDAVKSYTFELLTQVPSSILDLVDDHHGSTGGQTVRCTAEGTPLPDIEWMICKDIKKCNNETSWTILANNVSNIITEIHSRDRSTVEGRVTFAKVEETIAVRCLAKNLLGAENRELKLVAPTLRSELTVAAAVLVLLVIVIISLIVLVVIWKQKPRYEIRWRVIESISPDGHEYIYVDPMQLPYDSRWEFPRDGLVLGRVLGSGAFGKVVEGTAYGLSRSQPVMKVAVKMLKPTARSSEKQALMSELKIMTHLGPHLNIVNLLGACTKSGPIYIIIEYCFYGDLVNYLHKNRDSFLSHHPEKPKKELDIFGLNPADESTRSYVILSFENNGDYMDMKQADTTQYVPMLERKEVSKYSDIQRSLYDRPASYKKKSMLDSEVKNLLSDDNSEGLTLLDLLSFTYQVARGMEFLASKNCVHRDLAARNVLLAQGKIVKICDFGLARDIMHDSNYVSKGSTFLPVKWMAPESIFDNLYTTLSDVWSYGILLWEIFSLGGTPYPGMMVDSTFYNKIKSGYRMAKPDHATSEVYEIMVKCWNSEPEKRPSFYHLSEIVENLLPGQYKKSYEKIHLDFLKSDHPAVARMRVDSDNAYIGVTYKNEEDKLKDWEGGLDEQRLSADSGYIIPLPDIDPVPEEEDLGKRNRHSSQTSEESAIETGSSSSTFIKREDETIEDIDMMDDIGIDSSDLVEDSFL
Sequence of Proto-oncogene tyrosine-protein kinase receptor Ret (Homo sapiens), P07949 [Y791F] (P07949 whole entry Y791F): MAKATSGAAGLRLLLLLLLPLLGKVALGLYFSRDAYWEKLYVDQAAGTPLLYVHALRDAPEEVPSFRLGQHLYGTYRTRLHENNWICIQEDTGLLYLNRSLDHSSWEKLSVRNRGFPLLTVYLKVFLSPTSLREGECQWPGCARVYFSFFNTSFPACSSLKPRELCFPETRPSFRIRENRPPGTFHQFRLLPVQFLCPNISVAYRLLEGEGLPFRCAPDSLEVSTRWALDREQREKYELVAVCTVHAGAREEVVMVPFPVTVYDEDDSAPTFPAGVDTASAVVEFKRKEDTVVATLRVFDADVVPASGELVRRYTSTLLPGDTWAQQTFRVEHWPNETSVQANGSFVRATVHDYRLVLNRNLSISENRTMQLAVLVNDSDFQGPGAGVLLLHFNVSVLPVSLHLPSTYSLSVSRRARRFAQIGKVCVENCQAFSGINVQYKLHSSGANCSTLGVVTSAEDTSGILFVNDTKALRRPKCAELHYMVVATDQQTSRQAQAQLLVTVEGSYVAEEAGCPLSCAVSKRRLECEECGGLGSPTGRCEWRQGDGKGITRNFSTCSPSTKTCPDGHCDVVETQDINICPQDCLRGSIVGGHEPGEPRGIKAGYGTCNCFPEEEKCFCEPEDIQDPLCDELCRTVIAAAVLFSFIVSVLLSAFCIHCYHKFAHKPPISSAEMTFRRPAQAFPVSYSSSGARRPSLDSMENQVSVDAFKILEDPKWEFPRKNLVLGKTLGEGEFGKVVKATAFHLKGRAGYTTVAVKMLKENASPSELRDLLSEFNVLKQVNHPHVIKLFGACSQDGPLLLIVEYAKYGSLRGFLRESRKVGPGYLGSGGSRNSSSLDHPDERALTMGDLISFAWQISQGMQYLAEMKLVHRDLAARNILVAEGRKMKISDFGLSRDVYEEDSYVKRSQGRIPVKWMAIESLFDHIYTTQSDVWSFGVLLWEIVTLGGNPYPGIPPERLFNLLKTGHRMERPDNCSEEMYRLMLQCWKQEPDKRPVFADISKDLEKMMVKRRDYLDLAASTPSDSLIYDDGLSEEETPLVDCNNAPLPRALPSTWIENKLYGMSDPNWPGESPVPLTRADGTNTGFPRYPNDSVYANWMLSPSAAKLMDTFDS
Sequence of Proto-oncogene tyrosine-protein kinase receptor Ret (Homo sapiens), P07949 [V804L] (P07949 whole entry V804L): as the sequence (P07949 whole entry Y791F) above, with F791Y, V804L counted along it
Sequence of Proto-oncogene tyrosine-protein kinase receptor Ret (Homo sapiens) (P07949 whole entry): as the sequence (P07949 whole entry Y791F) above, with F791Y counted along it
Sequence of Tyrosine-protein kinase FRK (Homo sapiens) (P42685 whole entry): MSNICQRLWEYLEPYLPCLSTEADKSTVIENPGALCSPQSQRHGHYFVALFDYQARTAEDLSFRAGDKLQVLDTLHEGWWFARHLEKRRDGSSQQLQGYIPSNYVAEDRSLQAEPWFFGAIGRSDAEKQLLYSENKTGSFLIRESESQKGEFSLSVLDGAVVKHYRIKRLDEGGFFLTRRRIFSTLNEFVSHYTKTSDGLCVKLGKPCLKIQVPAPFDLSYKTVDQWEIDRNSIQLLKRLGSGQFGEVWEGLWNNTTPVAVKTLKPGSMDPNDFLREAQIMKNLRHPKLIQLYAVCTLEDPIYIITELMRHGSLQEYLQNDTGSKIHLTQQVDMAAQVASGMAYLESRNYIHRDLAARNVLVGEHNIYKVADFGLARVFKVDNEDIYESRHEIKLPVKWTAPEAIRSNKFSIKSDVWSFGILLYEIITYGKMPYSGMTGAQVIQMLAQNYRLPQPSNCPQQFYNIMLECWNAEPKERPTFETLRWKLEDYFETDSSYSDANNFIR

As a reminder, the inhibition is the relative decrease from the control value, in per cent. Regarding `Fc1cccc(COc2ccc(Nc3ncncc3C#Cc3ccccc3)cc2Cl)c1`, the inhibition in assay [1] was determined as 3.28%; in [2] it was 13%; in assay [3] it was 12.4%; in assay [4], 5.22%; in assay [5] it was 4.74%; in [6], 8.12%. Moreover, the inhibition in assay [7] came out at 9.74%; in [8] it was 8.16%; in assay [9], 5.45%; in [10] it was 6.95%; in assay [11], 8.55%; in assay [12] it was 1.23%. The inhibition in assay [13] is 1.62%; in [14], 13.9%; in assay [15] it was 15.1%; in assay [16] it was -0.25%; in assay [17], 5.48%; in assay [18], 5.31%. Also, the inhibition in assay [19] was determined as 11.9%; in [20], 5.33%.

On to `COC(=O)Nc1nc2ccc(Oc3ccc(NC(=O)Nc4cc(C(F)(F)F)ccc4F)cc3)cc2s1`, for which the inhibition is 85.6% in assay [1]; 70.3% in assay [2]; 83.5% in assay [3]; 5.8% in [4]; 22.8% in assay [5]; 41.6% in assay [6]. Also, the inhibition in [7] worked out at 92%; in assay [8], 74.8%; in assay [9] it was 93.7%; in [10] it was 20.2%; in assay [11], 55.9%; in assay [12], 0.62%. Further, the inhibition in assay [13] came out at 4.14%; in assay [14], 1.98%; in [15] it was 6.74%; in [16] it was 86.7%; in [17], 88.4%; in assay [18], 67.3%. Moreover, the inhibition in assay [19] turned out to be 84.6%; in [20], 78.9%.

Consider `NS(=O)(=O)c1ccc(N/N=C2\C(=O)Nc3cccc(CCc4ccncc4)c32)cc1`, for which the inhibition was found to be 24.2% in assay [1]; 33.5% in assay [2]; 60.7% in [3]; 16.9% in [4]; 58.5% in [5]; 6.75% in assay [6]. Further, the inhibition in [7] was 34.6%; in assay [8], 26.3%; in [9] it was 72.3%; in [10] it was 29.6%; in [11], 58.5%; in [12], -0.74%. Further, the inhibition in [13] is -0.31%; in assay [14], 4.23%; in [15], 20.1%; in [16], 21.6%; in [17], 43.4%; in [18], 38.5%. In addition, the inhibition in [19] came to 43.6%; in [20], 18.8%.

`Cc1cc(O)cc(C)c1/C=C/c1cncc(C(=O)OC(C)(C)C)c1`: the inhibition in [1] is 3.99%; in assay [2], 9.43%; in assay [3], 42.6%; in [4], 5.23%; in [5], 14.7%; in assay [6] it was 4.63%. The inhibition in [7] turned out to be 5.73%; in assay [8], 14.4%; in [9], 51%; in assay [10] it was 9.17%; in [11], 43.3%; in assay [12] it was 3.51%. For the same compound, the inhibition in assay [13] came to 20.1%; in assay [14], 13.2%; in assay [15], 7.22%; in assay [16] it was 5.39%; in assay [17], 7.34%; in assay [18], 3.42%. Also, the inhibition is 11.6% in assay [19] and 4.05% in assay [20].

Consider `Cc1ccc(-c2cc3c(NC(=O)C4CC4)ncnc3o2)cc1`, for which the inhibition came out at 7.78% in [1]; 13.9% in assay [2]; 38.1% in assay [3]; 7.31% in [4]; 29.8% in assay [5]; 6.86% in assay [6]. Also, the inhibition in [7] was 32.7%; in assay [8] it was 8.94%; in assay [9], 31.9%; in assay [10], 8.16%; in assay [11], 24.5%; in assay [12], 2.14%. For the same compound, the inhibition in assay [13] turned out to be 0.91%; in assay [14] it was 9.96%; in assay [15] it was 10.2%; in [16] it was 8.44%; in [17], 27.6%; in assay [18], 6.9%. In addition, the inhibition in assay [19] was found to be 13.6%; in assay [20], 8.23%.

On to `OCCCNc1nccc(-c2c(-c3ccc(F)cc3)nn3cc(C(F)(F)F)ccc23)n1`, for which the inhibition came out at 6.98% in [1]; 10.9% in assay [2]; 15.3% in assay [3]; 2.53% in assay [4]; 5.03% in [5]; 4.67% in [6]. The inhibition worked out at 6.04% in [7]; 0.23% in assay [8]; 6.06% in assay [9]; 6.16% in assay [10]; 14.4% in [11]; 0.71% in [12]. Moreover, the inhibition in [13] amounted to 1.35%; in assay [14], 3.13%; in assay [15] it was 7.75%; in assay [16], 4.24%; in [17], 11.4%; in assay [18], 1.59%. The inhibition in assay [19] was 3.05%; in assay [20] it was 6.39%.

In the case of `Nc1nonc1-c1nc2cnccc2n1C1CC1`, the inhibition in assay [1] is 8.16% and 1.56%; in assay [2], 15.3% and 5.54%; in [3] it was 18.8% and 15.6%; in assay [4], 4.39% and 4.32%; in [5], 16.4% and 18.7%; in [6] it was 6.49% and 5.23%. The inhibition is 20.2% and 20.4% in assay [7]; 4.47% and 2.61% in assay [8]; 14% and 12.1% in [9]; 10.2% and 2.99% in assay [10]; 26.9% and 22.4% in assay [11]; 3.06% and 1.01% in [12]. Besides, the inhibition was 1.87% and 3.49% in assay [13]; 9.52% and 11.2% in assay [14]; 8.23% and 11.7% in assay [15]; 4.13% and 4.16% in [16]; 10.6% and 0.77% in [17]; 4.79% and 3.57% in assay [18]. Also, the inhibition in assay [19] is 9.45% and 6.56%; in [20] it was 6.44% and 5.27%.

For `O=C(O[C@H]1CN[C@H](C#Cc2cc3ncnc(Nc4ccc5c(cnn5Cc5ccccc5)c4)c3s2)C1)N1CCOCC1`, the inhibition in assay [1] is -0.19%; in [2] it was 2.17%; in assay [3] it was 8.81%; in [4], 2.71%; in assay [5] it was 3.09%; in assay [6] it was -0.12%. Moreover, the inhibition worked out at 2.78% in assay [7]; 2.22% in [8]; 2.22% in [9]; 2.18% in assay [10]; 6.66% in [11]; 0.07% in [12]. In addition, the inhibition in [13] is -1.26%; in assay [14] it was 1.18%; in assay [15], -1.26%; in assay [16] it was 2.44%; in [17], 4.66%; in [18], 2.83%. Also, the inhibition in assay [19] is 4.7%; in [20], 2.45%.

(Values after ChEMBL document CHEMBL1961873, “Compounds: GSK PKIS; Assays: Nanosyn kinase panel” (2012).)
